PubChem BioAssay (NCI)
Values joined by “and” are separate entries in the source; they are usually repeats but may differ in a detail not shown here. Equal entries are not always repeated. About 83,000 compounds went through this panel and 20% of them were active in at least one assay; those are over-represented in the sample as a whole.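 Single-concentration screen, 48 h exposure, 96-well plates. Endpoint: percent growth. Below 10 = active.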 Active and inactive are the calls of the source.

These compounds were tested on HOP-92 NSCLC (assay: NCI-60 one-dose screen, 48 h (100 = growth as untreated, 0 = no growth, -100 = all killed)). Details: 10 µM unless noted.
In the case of `COc1cc(-c2nc3occn3c2-c2ccnc(NCCCNS(=O)(=O)c3ccc(O)cc3)n2)ccc1F`, the growth is reported as 86.7% (inactive).
In the case of `CN(C)c1ccc2nc3ccc(=O)cc-3sc2c1`, the growth is reported as 49% (inactive) and 61% (inactive).
In the case of `ON=C1CCCCCCCC1`, the growth is reported as 105% (inactive) and 102% (inactive).
For `[Cu+].[NH-][C@H]1C[N-]C(=O)[C@H]([C@H]2CCN=C(N)N2)[N-]C(=O)/C(=C\NC(N)=O)[N-]C(=O)[C@H](CNC(=O)C[C@@H](N)CCCN)[N-]C(=O)[C@H](CO)[N-]C1=O`, the growth was -8.71% (active).
`CC(C)=CCc1cc(O)c(O)c2oc3cc(O)cc(O)c3c(=O)c12` was tested, and the growth was 86.9% (inactive).
`Cc1ccc(S(=O)(=O)OC[C@@]2(C)CC[C@]3(C)CC[C@]4(C)C(=CC[C@@H]5[C@@]6(C)CCCNC(C)(C)[C@@H]6CC[C@]54C)[C@@H]3C2)cc1` was tested, and the growth was -71.2% (active).
`COc1cc(C=O)ccc1Oc1ccc([N+](=O)[O-])cc1[N+](=O)[O-]` was tested, and the growth was 78.8% (inactive).
`COc1cc2ncnc(Nc3ccc(F)c(Cl)c3)c2cc1OCC(=O)N1CCCCC1` was tested, and the growth was 81.6% (inactive).
For `CCN1C(=S)N(CC)C2C1NC(=S)N2/N=C/C=C/c1ccccc1` (configuration not stated), the growth was 62.2% (inactive).

What follows are compounds tested on NCI-H522 lung in the same assay as above. Details: 10 µM unless noted.
With `CN(Cc1ccccc1)c1nc(Cl)c(C2CC(c3ccc(F)cc3)=NN2C=O)s1` (configuration not stated) the growth was 83.3% (inactive).
In the case of `CCOC(=O)c1ccc(Nc2ncnc3c2cnn3-c2cccc(F)c2)cc1`, the growth is reported as 91.9% (inactive).
With `Cc1ccc2nc3ccccc3c(NCc3ccc(Cl)cc3)c2c1` the growth was 54.2% (inactive).
For `O=S(=O)(Nc1cc(Sc2cccc3cccnc23)c(O)c2ccccc12)c1ccc(F)cc1`, the growth was -48.7% (active).
`CCCCC1COc2cccc3c2N1C=C/C3=C\C(=O)N(C)c1cccc(Cl)c1` (configuration not stated) was tested, and the growth was 90.1% (inactive).
`Cc1ccc(-c2nc3nc(-c4ccc(Cl)cc4)nc(N4CCCNCC4)c3o2)cc1` was tested, and the growth was 62.2% (inactive).
With `COc1cc(NS(=O)(=O)C(C)C)cc(-c2cc(-c3ccc(N4CCNCC4)cc3)cnc2N)c1` the growth was 52.8% (inactive).
`COCCn1cc(-c2csc(-c3cn(C)c4ccc(F)cc34)n2)c2cccnc21` was tested, and the growth was 30.8% (inactive).
For `COc1ccc(NC(=O)Nc2ccccc2CNc2nc(Nc3ccc(OCCN4CCCC4)cc3)ncc2Cl)cc1`, the growth was -3.26% (active).
`COc1cc(CNC(=O)CCCC/C=C/C(C)C)ccc1O` was tested, and the growth was 83.1% (inactive) and 75.5% (inactive).
With `CC(Sc1ccccc1)C(=O)O` (configuration not stated) the growth was 102% (inactive).
In the case of `Cc1ccc(-c2nc3nc(-c4ccccc4)nc(N4CCCNCC4)c3o2)cc1`, the growth is reported as -69.6% (active).
In the case of `CCCCn1c(C(=O)c2c[nH]c3ccccc23)n[nH]c1=S`, the growth is reported as 83.3% (inactive).
For `O=C1C(=C(O)c2ccccc2)C(=O)c2ccccc21`, the growth was 101% (inactive).
With `COc1ccc(-c2c[nH]c(C(=O)O)c2-c2cc(OC)c(OC)c(OC)c2)cc1` the growth was 28.1% (inactive).
`O=C(Nc1ccc2ccccc2c1)c1cc2ccccc2cc1O` was tested, and the growth was 62.6% (inactive).
With `N=C(N)SCc1c2ccccc2c(CSC(=N)N)c2ccccc12` the growth was 31.2% (inactive).
With `NNCCc1ccccc1` the growth was 92.1% (inactive) and 94.1% (inactive).
In the case of `Brc1ccc(/C=C(/C2=NCCN2)n2ccc3ccccc32)cc1`, the growth is reported as 62.7% (inactive).
In the case of `C=C(c1ccc(C(=O)O)cc1)c1cc2c(cc1C)C(C)(C)CCC2(C)C`, the growth is reported as 52.4% (inactive) and 61.4% (inactive).
With `N=C(N)c1ccc(-c2ccc(-c3ccc(Cl)c(Cl)c3)s2)cc1` the growth was -38.4% (active).
With `C=C(CN1CC=CCC1)[C@@H]1CC[C@]2(COC(C)=O)CC[C@]3(C)[C@H](CC[C@@H]4[C@@]5(C)CC[C@H](O)C(C)(C)[C@@H]5CC[C@]43C)[C@@H]12` the growth was 95% (inactive).
`O=[N+]([O-])c1cc(C(F)(F)F)ccc1Sc1ccc(C(F)(F)F)cc1[N+](=O)[O-]` was tested, and the growth was 77.9% (inactive).
For `CCn1cc(C(=O)NN=C2CCCC2)c(=O)c2ccc(C)nc21`, the growth was 88.8% (inactive).
For `O=C(Nc1ccc(Cl)c(Cl)c1)Nc1ccc(Cl)c(Cl)c1`, the growth was -83.9% (active) and 6.21% (active).
In the case of `Cn1c(=O)c2c(nc(Nc3cc(=O)[nH]c(=O)[nH]3)n2Cc2ccccc2)n(C)c1=O`, the growth is reported as 4.24% (active).
In the case of `CCOC(=O)c1c(-c2ccc(OC)cc2)c(C#N)c2c(C#N)c(N)nn2c1N`, the growth is reported as -6.29% (active).
In the case of `COc1cc(/C=N/NC(=O)CCN2c3ccccc3Sc3ccccc32)cc(OC)c1OC`, the growth is reported as 70.3% (inactive).
In the case of `O/N=C(/c1ccccc1)c1ccc2c3c(cccc13)CC2`, the growth is reported as 88.3% (inactive) and 89.6% (inactive).
In the case of `COc1cc(-c2nc3occn3c2-c2ccnc(NCCCNS(=O)(=O)c3ccc(O)cc3)n2)ccc1F`, the growth is reported as 72.4% (inactive).
In the case of `CN(C)c1ccc2nc3ccc(=O)cc-3sc2c1`, the growth is reported as -10.8% (active) and 41.5% (inactive).
For `ON=C1CCCCCCCC1`, the growth was 94.1% (inactive) and 92.8% (inactive).
For `[Cu+].[NH-][C@H]1C[N-]C(=O)[C@H]([C@H]2CCN=C(N)N2)[N-]C(=O)/C(=C\NC(N)=O)[N-]C(=O)[C@H](CNC(=O)C[C@@H](N)CCCN)[N-]C(=O)[C@H](CO)[N-]C1=O`, the growth was 85.6% (inactive).
`CC(C)=CCc1cc(O)c(O)c2oc3cc(O)cc(O)c3c(=O)c12` was tested, and the growth was 58.4% (inactive).
`Cc1ccc(S(=O)(=O)OC[C@@]2(C)CC[C@]3(C)CC[C@]4(C)C(=CC[C@@H]5[C@@]6(C)CCCNC(C)(C)[C@@H]6CC[C@]54C)[C@@H]3C2)cc1` was tested, and the growth was -81.5% (active).
For `COc1cc(C=O)ccc1Oc1ccc([N+](=O)[O-])cc1[N+](=O)[O-]`, the growth was 94.3% (inactive).
`COc1cc2ncnc(Nc3ccc(F)c(Cl)c3)c2cc1OCC(=O)N1CCCCC1` was tested, and the growth was 33.1% (inactive).
`CCN1C(=S)N(CC)C2C1NC(=S)N2/N=C/C=C/c1ccccc1` (configuration not stated) was tested, and the growth was -7.6% (active).
